The text below walks through data of publication PMC5540273 (PLoS ONE, 2017).
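Further: KINOMEscan kinase panel screen.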

The subject of one assay is GAK. To be noted: concentration: 1 μM, replicates: in singlicate; n = 1.
For `Nc1ncnc2c1ncn2-c1ccc(Cl)cc1` [AH2635], the “%Inh” value turned out to be 7%.

Take `Nc1nc(-c2ccccc2F)c(-c2ccnc3ccccc23)s1` [GW560459]: the “%Inh” value is listed as 79%.

Regarding `COc1cc2ncn(-c3cc(OCc4ccc(S(C)(=O)=O)cc4)c(C(N)=O)s3)c2cc1OC` [GW869979], the “%Inh” value is listed as 7%.

As to `CCC(=O)c1c(-c2ccccc2)c2cc(Cl)ccc2c(=O)n1Cc1cc(C(=O)NC2CC2)n(C)n1`, the “%Inh” value was 1%.

As to `Nc1n[nH]c2nnc(-c3ccccc3)c(-c3ccccc3)c12` [GW554060], the “%Inh” value is 1%.

Turning to `OCCCNc1nccc(-c2c(-c3cccc(C(F)(F)F)c3)nn3cc(C(F)(F)F)ccc23)n1` [GW630813], the “%Inh” value is 8%.

As for `O=C(NCCNc1ccnc(Nc2ccc(F)cc2)n1)Nc1ccc2c(c1)OCO2` [GSK1379882], the “%Inh” value came out at 14%.

On to `CCC(=O)c1c(-c2ccccc2)c2cc(Cl)ccc2c(=O)n1Cc1cc(S(C)(=O)=O)n(CCC(C)(C)O)n1`, for which the “%Inh” value stood at 8%.

Turning to `FC(F)(F)c1ccc(-c2ncn(CCCN3CCOCC3)c2-c2ccncc2)cc1` [SB-217780], the “%Inh” value is listed as 0%.

In the case of `COC(=O)c1c(-c2ccccc2)c2cc(Br)ccc2c(=O)n1Cc1ccc(S(C)(=O)=O)cc1`, the “%Inh” value came to 9%.

`CCCNC(=O)Nc1ccc(Oc2ncnc3ccn(C)c23)cc1`: the “%Inh” value is 3%.

Take `CCn1c(-c2ccoc2)nc2cnccc21` [SB-733887]: the “%Inh” value is given as 0%.

For `CCn1c(-c2nonc2N)nc2ccccc21` [SB-693162/GW549034], the “%Inh” value amounted to 0%.

For the molecule `Cc1nc(N(C)[C@H]2CN(C(=O)CC#N)CC[C@H]2C)c2cc[nH]c2n1`, the “%Inh” value was 0%.

`CCC(=O)c1c(-c2ccccc2)c2cc(Cl)ccc2c(=O)n1Cc1ccc(C(=O)O)cc1`: the “%Inh” value stood at 0%.

`COc1ccc(Nc2nccc(N3CCC(NS(=O)(=O)c4ccc(NC(C)=O)cc4)C3)n2)cc1` (centres unmarked) [GSK1379729]: the “%Inh” value is 9%.

As to `CCc1nc(-c2cccc(C)c2)c(-c2ccncc2)s1`, the “%Inh” value was determined as 49%.

Consider `COc1cc(Nc2ccnc3ccc(C(F)(F)F)cc23)cc(OC)c1OC` [GW577382], for which the “%Inh” value is given as 86%.

As to `COc1ccc(-c2cc3c(C)nc(N)nc3n([C@H]3CC[C@H](O)CC3)c2=O)cn1`, the “%Inh” value is listed as 0%.

In the case of `Cc1ccc(-c2ccc3c(ccc4sc5c(c43)NC[C@@H](C)N=C5N(C)C)n2)cn1`, the “%Inh” value was 0%.

`Cc1nnc(-c2ccc(C)c(-c3ccc(C(=O)O)cc3)c2)o1` [GW608005]: the “%Inh” value was determined as 5%.

For the molecule `COC(=O)c1c(-c2ccccc2)c2cc(C)ccc2c(=O)n1Cc1ccccc1`, the “%Inh” value is on record as 0%.

Turning to `COc1cccc(C2=C(Nc3cccc(C(=O)O)c3)C(=O)NC2=O)c1` [SB-390770], the “%Inh” value was found to be 21%.

As for `Fc1cccc(CSc2nnc(-c3ccc4c(c3)CCO4)o2)c1`, the “%Inh” value turned out to be 3%.

Regarding `Cc1cccc(-c2cc(-c3c[nH]nc3-c3ccccn3)ccn2)c1` [GW679395], the “%Inh” value is reported as 82%.

As to `CN(C)c1cc(-c2ccc3c(N)n[nH]c3c2)nc(N)n1` [GSK2219329], the “%Inh” value is reported as 0%.

Take `Cn1c(=O)c(F)c(Nc2ccc(I)cc2F)c2c(=O)n(OC[C@H](O)CO)cnc21`: the “%Inh” value stood at 11%.

Turning to `Cc1nnc(-c2ccc3ncn(-c4ccc(S(C)=O)cc4)c3c2)o1` (centres unmarked), the “%Inh” value stood at 2%.

For `CCC(=O)c1c(-c2ccccc2)c2cc(Cl)ccc2c(=O)n1Cc1cc(S(C)(=O)=O)n(CC(N)=O)n1`, the “%Inh” value worked out at 0%.

For the molecule `COc1cccc(-n2cnc3c(N)ncnc32)c1` [SKF-97416], the “%Inh” value came to 26%.

For `CCCC(=O)Nc1n[nH]c2ncc(-c3cccc4ccccc34)cc12` [SB-642057], the “%Inh” value was determined as 0%.

Consider `CN1C(=O)C(Nc2cc(Cl)c(O)c(Cl)c2)=C(c2ccc(Cl)cc2)C1=O` [SB-404321], for which the “%Inh” value amounted to 0%.

`Nc1nccc2scc(-c3ccc4c(c3)CCN4C(=O)Cc3ccccc3)c12` [GSK2576924]: the “%Inh” value is reported as 0%.

Regarding `CCc1ccc(-c2ccc3c(c2)-c2nn(C)cc2S(=O)(=O)N3C)cc1`, the “%Inh” value was 0%.

Regarding `O=C(NCc1cccs1)c1cc(C(=O)c2c(Cl)cccc2Cl)c[nH]1` [GW823670], the “%Inh” value stood at 0%.

In the case of `COC(=O)c1c(-c2ccccc2)c2cc(Br)ccc2c(=O)n1Cc1ccc(NC(=O)CCC(=O)O)cc1`, the “%Inh” value was found to be 0%.

Turning to `COc1ccc(CNC(=O)NC2CCN(c3ccnc(Nc4ccc(F)cc4)n3)C2)cc1` (centres unmarked) [GSK1379706], the “%Inh” value was 19%.

In the next assay the test system is T1, GCN2(Kin.Dom.2,S808G).
T1 construct: gene EIF2AK4
To be noted: concentration: 1 μM, replicates: in singlicate; n = 1.
For `Nc1ncnc2c1ncn2-c1ccc(Cl)cc1` [AH2635], the “%Inh” value was 0%.

Take `Nc1nc(-c2ccccc2F)c(-c2ccnc3ccccc23)s1` [GW560459]: the “%Inh” value stood at 6%.

In the case of `COc1cc2ncn(-c3cc(OCc4ccc(S(C)(=O)=O)cc4)c(C(N)=O)s3)c2cc1OC` [GW869979], the “%Inh” value is recorded as 0%.

With `CCC(=O)c1c(-c2ccccc2)c2cc(Cl)ccc2c(=O)n1Cc1cc(C(=O)NC2CC2)n(C)n1`, the “%Inh” value is on record as 0%.

On to `Nc1n[nH]c2nnc(-c3ccccc3)c(-c3ccccc3)c12` [GW554060], for which the “%Inh” value stood at 8%.

`OCCCNc1nccc(-c2c(-c3cccc(C(F)(F)F)c3)nn3cc(C(F)(F)F)ccc23)n1` [GW630813]: the “%Inh” value was 0%.

As for `O=C(NCCNc1ccnc(Nc2ccc(F)cc2)n1)Nc1ccc2c(c1)OCO2` [GSK1379882], the “%Inh” value stood at 0%.

In the case of `CCC(=O)c1c(-c2ccccc2)c2cc(Cl)ccc2c(=O)n1Cc1cc(S(C)(=O)=O)n(CCC(C)(C)O)n1`, the “%Inh” value worked out at 0%.

Turning to `FC(F)(F)c1ccc(-c2ncn(CCCN3CCOCC3)c2-c2ccncc2)cc1` [SB-217780], the “%Inh” value was found to be 8%.

On to `COC(=O)c1c(-c2ccccc2)c2cc(Br)ccc2c(=O)n1Cc1ccc(S(C)(=O)=O)cc1`, for which the “%Inh” value worked out at 0%.

As for `CCCNC(=O)Nc1ccc(Oc2ncnc3ccn(C)c23)cc1`, the “%Inh” value worked out at 10%.

On to `CCn1c(-c2ccoc2)nc2cnccc21` [SB-733887], for which the “%Inh” value is 0%.

Consider `CCn1c(-c2nonc2N)nc2ccccc21` [SB-693162/GW549034], for which the “%Inh” value is reported as 24%.

Consider `Cc1nc(N(C)[C@H]2CN(C(=O)CC#N)CC[C@H]2C)c2cc[nH]c2n1`, for which the “%Inh” value came out at 0%.

As for `CCC(=O)c1c(-c2ccccc2)c2cc(Cl)ccc2c(=O)n1Cc1ccc(C(=O)O)cc1`, the “%Inh” value was found to be 12%.

For the molecule `COc1ccc(Nc2nccc(N3CCC(NS(=O)(=O)c4ccc(NC(C)=O)cc4)C3)n2)cc1` (centres unmarked) [GSK1379729], the “%Inh” value came to 14%.

As to `CCc1nc(-c2cccc(C)c2)c(-c2ccncc2)s1`, the “%Inh” value is reported as 3%.

Take `COc1cc(Nc2ccnc3ccc(C(F)(F)F)cc23)cc(OC)c1OC` [GW577382]: the “%Inh” value turned out to be 9%.

As to `COc1ccc(-c2cc3c(C)nc(N)nc3n([C@H]3CC[C@H](O)CC3)c2=O)cn1`, the “%Inh” value was 0%.

As to `Cc1ccc(-c2ccc3c(ccc4sc5c(c43)NC[C@@H](C)N=C5N(C)C)n2)cn1`, the “%Inh” value was 0%.

For `Cc1nnc(-c2ccc(C)c(-c3ccc(C(=O)O)cc3)c2)o1` [GW608005], the “%Inh” value worked out at 0%.

With `COC(=O)c1c(-c2ccccc2)c2cc(C)ccc2c(=O)n1Cc1ccccc1`, the “%Inh” value stood at 0%.

For `COc1cccc(C2=C(Nc3cccc(C(=O)O)c3)C(=O)NC2=O)c1` [SB-390770], the “%Inh” value is listed as 0%.

Consider `Fc1cccc(CSc2nnc(-c3ccc4c(c3)CCO4)o2)c1`, for which the “%Inh” value came out at 4%.

As for `Cc1cccc(-c2cc(-c3c[nH]nc3-c3ccccn3)ccn2)c1` [GW679395], the “%Inh” value stood at 0%.

For the molecule `CN(C)c1cc(-c2ccc3c(N)n[nH]c3c2)nc(N)n1` [GSK2219329], the “%Inh” value was found to be 0%.

Consider `Cn1c(=O)c(F)c(Nc2ccc(I)cc2F)c2c(=O)n(OC[C@H](O)CO)cnc21`, for which the “%Inh” value is listed as 0%.

`Cc1nnc(-c2ccc3ncn(-c4ccc(S(C)=O)cc4)c3c2)o1` (centres unmarked): the “%Inh” value was found to be 19%.

For `CCC(=O)c1c(-c2ccccc2)c2cc(Cl)ccc2c(=O)n1Cc1cc(S(C)(=O)=O)n(CC(N)=O)n1`, the “%Inh” value was 0%.

For the molecule `COc1cccc(-n2cnc3c(N)ncnc32)c1` [SKF-97416], the “%Inh” value is given as 8%.

Take `CCCC(=O)Nc1n[nH]c2ncc(-c3cccc4ccccc34)cc12` [SB-642057]: the “%Inh” value was found to be 0%.

Regarding `CN1C(=O)C(Nc2cc(Cl)c(O)c(Cl)c2)=C(c2ccc(Cl)cc2)C1=O` [SB-404321], the “%Inh” value was 6%.

Consider `Nc1nccc2scc(-c3ccc4c(c3)CCN4C(=O)Cc3ccccc3)c12` [GSK2576924], for which the “%Inh” value came out at 0%.

As to `CCc1ccc(-c2ccc3c(c2)-c2nn(C)cc2S(=O)(=O)N3C)cc1`, the “%Inh” value was 9%.

Regarding `O=C(NCc1cccs1)c1cc(C(=O)c2c(Cl)cccc2Cl)c[nH]1` [GW823670], the “%Inh” value is reported as 8%.

Take `COC(=O)c1c(-c2ccccc2)c2cc(Br)ccc2c(=O)n1Cc1ccc(NC(=O)CCC(=O)O)cc1`: the “%Inh” value came out at 0%.

Take `COc1ccc(CNC(=O)NC2CCN(c3ccnc(Nc4ccc(F)cc4)n3)C2)cc1` (centres unmarked) [GSK1379706]: the “%Inh” value was found to be 4%.
